Screening data (PubChem)
A selection: hits, their analogues and other compounds. The true share with any hit is near 3.5%.
ERb coact inh: inhibitors of ERβ-SRC1 coactivator interaction, primary screen, biochemical, TR-FRET, ERβ LBD, SRC-1 peptide; Estrogen receptor beta (Homo sapiens), Q92731; TR-FRET ER-beta LBD / SRC1-Cy5 peptide binding; receptor agonist-loaded with 1 µM estradiol; inhibition, % at 25.6 µM; 86,000 tested, 1.3% active;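 active = compounds whose percent inhibition of the receptor-coactivator binding signal exceeds about 50% in the single-dose screen, limit read from the data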;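 also: 0% = receptor plus peptide wells without compound and 100% = peptide-only wells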
FAK inh: FAK kinase inhibitors, primary screen, biochemical | Focal adhesion kinase 1 (Homo sapiens), Q05397 | biochemical FAK kinase activity assay | inhibition, %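 (tested at 7 µM)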 | 97,000 tested, 0.84% active | AID 727, 2007; in the data active = inhibition above about 19%;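 also: 0% = DMSO and 100% = reference compound high control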
CD11b adhes enh: enhancers of CD11b/CD18 adhesion to fibrinogen, primary screen, K562 cells, luminescence; ATPlite luminescence; activation, % at 10 µM; 93,000 tested, 0.07% active;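 active = 10 µM primary screen giving 50% or more activity, confirmed by 40% or more on retest at that dose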
Target sequence (P05107 whole entry, looked up, other chains not shown): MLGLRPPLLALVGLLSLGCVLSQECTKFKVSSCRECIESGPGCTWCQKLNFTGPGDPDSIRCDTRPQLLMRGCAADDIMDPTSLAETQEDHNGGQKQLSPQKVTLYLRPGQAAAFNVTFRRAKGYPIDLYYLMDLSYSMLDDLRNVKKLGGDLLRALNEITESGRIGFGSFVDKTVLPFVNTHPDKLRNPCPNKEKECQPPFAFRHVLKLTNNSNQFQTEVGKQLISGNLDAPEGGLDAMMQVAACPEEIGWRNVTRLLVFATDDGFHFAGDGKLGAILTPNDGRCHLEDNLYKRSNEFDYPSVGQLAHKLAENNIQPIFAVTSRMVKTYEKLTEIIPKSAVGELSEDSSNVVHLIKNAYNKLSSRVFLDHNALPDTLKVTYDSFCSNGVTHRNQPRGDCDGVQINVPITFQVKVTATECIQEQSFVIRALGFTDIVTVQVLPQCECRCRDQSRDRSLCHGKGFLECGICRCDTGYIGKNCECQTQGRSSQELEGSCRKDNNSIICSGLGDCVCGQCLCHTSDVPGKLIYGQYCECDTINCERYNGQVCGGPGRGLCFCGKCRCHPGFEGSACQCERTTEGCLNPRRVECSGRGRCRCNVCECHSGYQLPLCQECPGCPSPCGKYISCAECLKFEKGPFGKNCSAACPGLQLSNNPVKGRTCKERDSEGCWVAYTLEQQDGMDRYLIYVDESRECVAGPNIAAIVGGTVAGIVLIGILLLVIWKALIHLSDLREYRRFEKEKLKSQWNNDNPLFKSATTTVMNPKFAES
Mac1 fbg inh: inhibitors of CD11b/CD18 adhesion to fibrinogen, primary screen, K562 cells, luminescence; ATPlite luminescence; Mn2+ added to activate the integrin; inhibition, % at 10 µM; 93,000 tested, 0.54% active;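 active = primary inhibition of 50% or more at 10 µM, then 40% or more on retest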
ERa SRC1 pot: enhancers of ERα–SRC-1 coactivator binding, primary screen, biochemical, TR-FRET, ERα LBD, low estradiol; 86,000 tested, 1.3% active; TR-FRET ERalpha-LBD/SRC-Cy5 coactivator binding, 2 h; 100 = basal binding, no effect; Estrogen receptor (Homo sapiens), P03372; AID 639, 2007; coactivator binding (% of control), % at 25.6 µM; in the data active = activity above about 200%;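 also: binding measured in presence of low estradiol as agonist stimulus; 0% = peptide alone without receptor and 100% = receptor with peptide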
ERa SRC1 inh: ERα–SRC-1 coactivator interaction inhibitors, primary screen, biochemical, TR-FRET, ERα LBD, estradiol-bound | TR-FRET ER-alpha LBD / SRC-1 peptide | inhibition, % at 25.6 µM | AID 629, 2007 | 86,000 tested, 1.7% active | Estrogen receptor (Homo sapiens), P03372; in the data active = inhibition above about 50%;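 also: 0% = receptor plus peptide control and 100% = peptide only without receptor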
Active calls of the source: *; x = not tested or not shown; ! = not confirmed by another sample; [ ] = dose if it differs, or a comment.

SMILES	ERb coact inh	FAK inh	CD11b adhes enh	Mac1 fbg inh	ERa SRC1 pot	ERa SRC1 inh
N#Cc1c(/N=C/c2ccco2)sc2c1CCC2	5	-1	2	7	104	-4
CC1CCN(C(=O)N2c3ccccc3Sc3ccccc32)CC1	-6	-1	-1	26	84	-2
N/C(=N\OS(=O)(=O)c1ccc2ccccc2c1)c1ccncc1	-11	-12	0	0	101	1
Cc1ccc2[nH]c(=O)c(CNC(C)C)cc2c1	-2	2	0	0	154	1
CCOC(=O)c1sc2nc(CC(=O)OC)nc(NCc3ccc(Cl)cc3)c2c1C	8	3	0	35	339*[fluorescence artefact?]	37
CCOC(=O)c1sc(NC(=O)CNC(=O)Cn2cnc3sc(C)c(C)c3c2=O)nc1C	46	-3	18	5	226*	48
O=C(Nc1ccc([N+](=O)[O-])cc1)/C(=C/c1cccc([N+](=O)[O-])c1)NC(=O)C1CCCCC1	31	-2	x	x	88	3
COc1ccc(-c2nc(N)ncc2Oc2ccccc2Br)c(O)c1	36	18	-1	4	241*[fluorescence artefact?]	24
O=C1C(C2=C(O)c3ccccc3C2=O)=Nc2ccccc21	x	10	x	x	x	x
O=C(O)c1ccc(OCc2occc2C(=O)O)cc1	11	2	-2	-2	106	8
O=C(CN(Cc1ccccc1)C1=NCCS1)c1ccccc1	x	x	6	-8	x	x
COc1ccc(NC(=O)CSc2nc3c(cc2C#N)CN(C)CC3)cc1	56*	x	2	-17	34	93*[fluorescence artefact?]
COC(=O)c1ccccc1NC(=O)c1cc(-c2cccs2)on1	49	1	3	4	251*[fluorescence artefact?]	-2
N#Cc1nc(-c2ccc(Cl)cc2)oc1N1CCCCC1	-10	-1	x	x	134	-6
O=C(Nc1nc(-c2cc3ccccc3oc2=O)cs1)c1ccc(Br)o1	27	14	15	21	224*[fluorescence artefact?]	38
CC(=O)Nc1ccc(NC(=O)C(C)OC(=O)C2CC3C=CC2C3)cc1 (stereo not given)	x	x	-2	-2	x	x
O=C(Nc1ncc2c(n1)CC(c1ccco1)CC2=O)c1ccccc1 (stereo not given)	6	2	-1	-7	89	-16
CC(C)c1ccc(-c2nc(N3CCCC3)nc3n[nH]c(N)c23)cc1	-10	x	-6	-12	120	0
COC(=O)CSc1ncnc2c1sc1nc(N3CCOCC3)c3c(c12)CCCC3	36	-4	x	x	391*[fluorescence artefact?]	12
COc1ccc(C2=Nn3c(nnc3-c3cccnc3)SC2)cc1	58*[fluorescence artefact?]	-6	x	x	99	-10
Cc1ccccc1C(=O)Nc1ccc(Br)cn1	-2	0	-6	4	204*	-5
COc1ccc(-c2cc(-c3cccs3)c(C#N)c(SCC(=O)NCc3ccco3)n2)cc1	39	x	8	-6	177	54*
CCOC(=O)c1c(N)sn(-c2ccccc2)c1=S	-2	2	-4	-12	590*[fluorescence artefact?]	-5
CCOCCCNC(=O)c1c[nH]c2ccc(S(=O)(=O)Nc3cccc(OC)c3)cc2c1=O	16	1	5	-20	32	53*
Cc1ccc(N(CC2=NCCN2)c2cccc(O)c2)cc1	70*!	-7	x	x	94	-4
SMILES	ERb coact inh	FAK inh	CD11b adhes enh	Mac1 fbg inh	ERa SRC1 pot	ERa SRC1 inh
O=C(COc1ccccc1)NC(=S)Nc1cccc(NC(=O)c2ccccc2Cl)c1	x	x	10	-8	x	x
CSc1nnc2c3cc(C)ccc3n(Cc3ccccc3)c2n1	54*[fluorescence artefact?]	x	22	-13	105	68*[fluorescence artefact?]
CN(C)c1nc(-c2ccccn2)nnc1-c1ccccc1	-12	1	-1	-26	104	58*[fluorescence artefact?]
Cc1ccc(C(=O)CSC2=C(C#N)C(c3ccco3)CC(=O)N2)c(C)c1 (stereo not given)	64*	11	-2	10	69	60*
Cc1nnc(NC(=O)CSc2nnc3scc(-c4ccc(C)c(C)c4)n23)s1	-15	5	-4	-6	259*	-23
Cc1cccc(C(=O)c2cnc3ccccc3c2-c2ccccc2)c1	x	3	-2	59*	x	x
CCOc1ccc(N2C(=O)CC(N3CCc4ccccc43)C2=O)cc1 (stereo not given)	7	-2	-2	-32	98	-9
Cn1c(SCC(=O)n2c3c(c4ccccc42)CCCC3)nnc1-c1ccccc1	-3	4	-3	13	190	10
COc1nc2ccc(C)cc2cc1-c1noc(-c2ccccc2)n1	x	-9	x	x	x	x
CC(C)c1nc(NCCN2CCOCC2)c(C#N)c2c1COC(C)(C)C2	-7	-2	3	0	102	4
O=C(Nc1ccc(O)cc1)C1CC=CCC1 (stereo not given)	68*	1	11	-13	18	44
O=C(Nc1nc(=O)c2ccccc2s1)c1ccc(F)cc1	52*[fluorescence artefact?]	-3	x	x	188	49
O=c1c(C(c2ccccc2)c2c(O)sc3ccccc3c2=O)c(O)sc2ccccc12	29	6	-6	92*	119	81*[fluorescence artefact?]
O=C(Oc1ccc2ccccc2c1)c1ccco1	1	x	4	-1	97	-33
COc1ccc(CNC(=O)COC(=O)c2cc(-c3ccco3)nc3ccccc23)cc1	77*	14	8	-1	53	87*[fluorescence artefact?]
COC(=O)c1ccccc1NS(=O)(=O)c1ccc2c3c(cccc13)C(=O)N2	-6	10	5	-5	91	5
Cn1c(=O)c2cc(S(=O)(=O)Nc3ccc4c(c3)OCO4)ccc2n(C)c1=O	13	9	11	-41	106	2
O=C(Cc1ccc(Cl)cc1)Nc1nc2ccccc2[nH]1	x	0	-5	5	x	x
COc1ccc(CCn2c(N)cc(=O)[nH]c2=S)cc1OC	58*[fluorescence artefact?]	-11	-1	-2	44	47
O=C(COc1ccc(Br)cc1)Nc1ccc(-c2nnc(-c3ccco3)o2)cc1	3	1	50	36	268*[fluorescence artefact?]	4
COc1ccc(C)cc1NC(=O)c1cc2c(CO)cnc(C)c2oc1=N	14	x	x	x	239*[fluorescence artefact?]	-28
CCOc1ccc2[nH]c(=O)c(=O)[nH]c2c1	54*	5	10	-28	74	52*[fluorescence artefact?]
CCN1C(=O)CC(C(=O)NC)SC1=Nc1cc(Cl)c(O)c(Cl)c1 (stereo not given)	50*[fluorescence artefact?]	-2	-4	-12	81	31
